# This is a sample that favours compounds with a hit; in the whole collection about 3.4% have one here.
# ADAM17 inh – ADAM17 inhibitors, primary screen, biochemical, QFRET. inhibition, % at 6.95 µM. AID 720648, 2013. recombinant ADAM17, EDANS/DABCYL FRET peptide cleavage. Disintegrin and metalloproteinase domain-containing protein 17 (Homo sapiens), P78536. 0.83% of 370,000 active;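 active = inhibition above the mean of compounds lying between control limits plus 3 SD, set per campaign, cut at about 8.5% in these data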;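 note: 0% = DMSO-only wells as the low control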
# Target sequence (P78536 215-824 limits assumed): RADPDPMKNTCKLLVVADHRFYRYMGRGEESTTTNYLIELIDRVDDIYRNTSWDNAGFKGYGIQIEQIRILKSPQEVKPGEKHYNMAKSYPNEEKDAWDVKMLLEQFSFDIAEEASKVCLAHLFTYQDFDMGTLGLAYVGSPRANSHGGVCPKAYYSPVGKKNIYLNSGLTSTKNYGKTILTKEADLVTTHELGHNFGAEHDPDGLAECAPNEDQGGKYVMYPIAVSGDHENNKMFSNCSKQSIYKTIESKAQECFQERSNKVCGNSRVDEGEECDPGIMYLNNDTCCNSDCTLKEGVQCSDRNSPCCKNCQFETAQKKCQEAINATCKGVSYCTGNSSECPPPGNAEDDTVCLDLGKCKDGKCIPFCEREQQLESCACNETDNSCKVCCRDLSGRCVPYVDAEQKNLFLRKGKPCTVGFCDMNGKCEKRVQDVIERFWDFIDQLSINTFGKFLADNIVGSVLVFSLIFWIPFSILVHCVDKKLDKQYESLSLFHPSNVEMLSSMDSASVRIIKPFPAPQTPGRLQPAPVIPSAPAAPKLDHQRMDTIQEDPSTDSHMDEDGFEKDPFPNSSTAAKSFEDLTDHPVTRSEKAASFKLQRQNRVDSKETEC
# PLC-beta3 inh – human PLC-beta3 inhibitors, primary screen, biochemical, fluorescence. Purified PLC-beta3, fluorogenic substrate. inhibition, % at 12.2 µM. 0.18% of 370,000 active. 1-phosphatidylinositol 4,5-bisphosphate phosphodiesterase beta-3 (Homo sapiens), Q01970; in the data active = inhibition above about 11%;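 note: 0% = median of compound wells on plate and 100% = full blocker control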
# ADAM10 inh – human ADAM10 inhibitors, primary screen, biochemical, QFRET, HTS | Disintegrin and metalloproteinase domain-containing protein 10 (Homo sapiens), O14672 | recombinant ADAM10, EDANS/DABCYL FRET peptide cleavage, 3 h | inhibition, % at 7 µM | 0.62% of 370,000 active | AID 720582, 2013;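 active = inhibition above a per-campaign cutoff equal to the mean of compounds falling between control-based bounds plus 3 SD, cut at about 20% in these data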;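 note: 0% = DMSO wells while the 100% control is not disclosed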
# PLC-gamma1 inh – PLC-gamma1 enzyme inhibitors, primary screen, biochemical, fluorescence, purified enzyme; 1-phosphatidylinositol 4,5-bisphosphate phosphodiesterase gamma-1 (Homo sapiens), P19174; fluorogenic substrate; inhibition, % at 12.2 µM; 0.84% of 370,000 active; AID 720700, 2013; in the data active = inhibition above about 9.5%
# KLK7 zymogen act – proKLK7 zymogen activators, primary screen, biochemical, fluorescence intensity; purified proKLK7, EDANS-DABCYL substrate fluorescence; 100% is mature enzyme control, 0% vehicle; activation, % at 7 µM; 0.9% of 370,000 active; AID 652039, 2013;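 active = activation above the mean of all tested compounds plus 3 SD, computed per campaign excluding outliers beyond control limits, cut at about 13% in these data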
# sPLA2-III inh – human group III sPLA2 inhibitors, primary screen, biochemical, QFRET, BODIPY PC-A2 liposome substrate; 0.56% of 370,000 active; inhibition, % at 12.2 µM; AID 743126, 2013; QFRET BODIPY PC-A2 liposome hydrolysis, fluorescence; Group 3 secretory phospholipase A2 (Homo sapiens), Q9NZ20;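 active = inhibition above mean plus 3 SD of compounds lying within the high and low control bounds, cut at about 19% in these data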;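 note: 0% = median of test compound wells and 100% = no enzyme DMSO wells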
# ADAM10 counter – ADAM10 inhibitors, counter-screen for ADAM17 exosite inhibitor project, biochemical, FRET, human ADAM10 | shares compounds with ADAM17 inh | recombinant ADAM10, EDANS/DABCYL FRET peptide cleavage, 3 h | inhibition, % at 6.95 µM | 47% of 2,900 active;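 active = mean inhibition over the triplicate runs exceeds the activity threshold set in the earlier primary screen, cut at about 20% in these data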;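 note: 0% = DMSO wells and 100% = marimastat wells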
# ADAM17 confirm – ADAM17 inhibitors, hit retest, confirmation, biochemical, QFRET peptide cleavage | shares compounds with ADAM17 inh | recombinant ADAM17, EDANS/DABCYL QFRET peptide cleavage | inhibition, % at 6.95 µM | 65% of 2,900 active;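 active = mean inhibition across replicates above the hit cutoff set in the primary screen, cut at about 8.5% in these data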;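 note: 0% = DMSO wells and 100% = marimastat wells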
# * marks the source's active call; other numbers are inactive results; i = inactive; · = no result given.
SMILES,ADAM17 inh,PLC-beta3 inh,ADAM10 inh,PLC-gamma1 inh,KLK7 zymogen act,sPLA2-III inh,ADAM10 counter,ADAM17 confirm
COc1ccccc1NS(=O)(=O)c1ccc2oc(SCc3ccc(F)cc3)nc2c1,-4.1,0.8,-5.9,0.8,-1.1,7.1,·,·
COc1ccc(C2c3ccc4ccccc4c3Oc3ncn(CCN4CCOCC4)c(=N)c32)cc1 (configuration not stated),9.2*,2.2,17.7,8.2,0.3,-27.5,12.4,8.3
Cc1ccc(-n2nnnc2SCC(=O)Nc2ccccc2-c2ccccc2)cc1C,9.0*,1.0,9.6,2.8,0.5,-18.7,25.8*,14.8*
Cc1cccc(Cn2cc(COC(=O)N3CCOCC3)nn2)c1,-5.2,1.0,4.3,-1.5,0.1,2.7,·,·
Cc1ccc(Cn2cc(COC(=O)N3CCCC3)nn2)cc1,-1.4,0.3,-5.0,-0.9,-0.4,9.4,·,·
Cc1cccc(/C(N)=N/OC(=O)N2CCOCC2)c1,12.7*,4.0,1.8,5.5,0.3,6.2,14.4,12.5*
CCOC(=O)C1=C(C(=O)OCC)C2N(Cc3ccc(C#N)cc3)c3ccccc3[C@@]23C[C@@H](C(=O)OC)N(S(=O)(=O)c2ccc(OC)cc2)C3=N1 (some centres not stated),11.9*,4.6,16.3,3.0,-0.1,-0.5,19.4,11.9*
Cc1cccc(-c2noc(-c3ccccc3C(=O)NCC3CCCO3)n2)c1 (configuration not stated),1.1,1.2,2.4,0.7,0.3,-3.2,·,·
CC(C)CN1C(=O)N2Cc3ccccc3C2CS1(=O)=O (configuration not stated),-0.8,-0.3,-3.6,-0.2,0.6,0.5,·,·
Cc1cc(C(=O)CCC(=O)N(C)CC(=O)Nc2ccccc2Br)c(C)s1,11.1*,-0.6,5.8,5.1,0.4,2.4,-9.8,-1.5
CCCCCOc1ccc(N2C(=O)CC(N(O)c3ccccc3)C2=O)cc1 (configuration not stated),1.0,-4.1,3.8,-1.8,6.5,-1.6,·,·
O=C(Nc1nc2ncccn2c1-c1ccc(C(F)(F)F)cc1)C1CC1,-242.8,i,i,i,12.3,-0.6,·,·
COc1cccc(NC(=O)c2ccccc2-c2nc(-c3cccc(C)c3)no2)c1,9.6*,1.7,24.6*,-2.4,0.2,-23.0,26.3*,15.1*
CCOc1ccc(CN(C)C(=O)c2ccc(S(=O)(=O)N(C)c3ccccc3OC)cc2)cc1,17.9*,-2.4,16.3,10.1*,0.0,-16.4,4.0,4.8
Cc1ccc(Cn2cc(CN(C(C)(C)C)S(=O)(=O)c3ccccc3Br)nn2)cc1,4.7,0.0,9.8,1.8,-0.2,-9.5,·,·
COc1ccc(C2c3ccc4ccccc4c3Oc3ncn(CCN4CCOCC4)c(=N)c32)cc1OC (configuration not stated),8.6*,0.6,10.6,4.7,0.7,-14.2,12.0,9.2*
Cc1ccccc1C(=O)NC1CCCCN(C)C1=O (configuration not stated),-4.7,-0.1,-7.5,-1.7,0.7,4.7,·,·
COC(=O)[C@]12C[C@H](CC(=O)N3CCN(C(=O)c4ccco4)CC3)C(=O)N(Cc3ccc4c(c3)OCO4)C1=C[C@H](C(C)C)O[C@@H]2C1CC1,-7.2,-1.1,-7.7,-0.6,-0.2,-6.7,·,·
CN1C(=O)c2cc(NC(=O)Nc3ccccc3)ccc2OC[C@H]2O[C@@H](CC(=O)NC3Cc4ccccc4C3)CC[C@@H]21,-3.4,1.3,8.2,6.2,-0.1,-26.1,·,·
CCOc1ccccc1/C=C/c1cc(C(=O)O)c2ccccc2n1,-50.6,i,-172.5,-367.8,11.6,-7.1,·,·
CCCc1ccc(Oc2c(-c3ccc(O)c(C)c3O)n[nH]c2C)cc1,9.0*,-1.1,5.1,2.8,-0.3,-9.4,6.3,8.3
C=CCn1c(-c2csc(-c3ccccc3)n2)n[nH]c1=S,3.5,-1.4,1.1,8.5,0.1,17.6,·,·
NC(=O)c1ncn([C@@H]2O[C@H](C(=O)Nc3ccc(C(=O)N4CCCCC4)cc3)[C@@H](O)[C@H]2O)n1,-2.6,4.2,-13.0,1.3,0.5,12.1,·,·
CN(C)/C=C/C(=O)c1ccc([N+](=O)[O-])c(CS(=O)(=O)c2ccccc2)c1,9.3*,-4.8,16.4,7.2,0.4,-9.8,9.2,8.7*
COC(=O)C1=C(C(=O)OC)SC2(S1)C(C(=O)OC)=C(C(=O)OC)SC1=C2c2cccc(C)c2NC1(C)C,12.8*,1.2,13.4,7.5,0.5,0.6,19.2,10.7*
SMILES,ADAM17 inh,PLC-beta3 inh,ADAM10 inh,PLC-gamma1 inh,KLK7 zymogen act,sPLA2-III inh,ADAM10 counter,ADAM17 confirm
Cc1ccc(/C(N)=N/OC(=O)N2CCOCC2)cc1,-2.6,3.3,-1.8,-0.5,0.1,-3.0,·,·
ON=C(c1ccccc1)c1ccc2c3c(cccc13)CC2,11.6*,-2.5,1.9,-2.8,0.4,0.7,20.2*,9.0*
CCN1C(=O)[C@@H]2[C@@H](c3ccc(-c4ccc(OC)cc4)c(OC)c3)N3CCCC[C@@]3(C(=O)OC)[C@@H]2C1=O,9.3*,-20.3,1.6,-11.2,0.9,-2.0,-7.1,-1.4
Cc1ccc(NC(=O)CSc2nnc(-c3n[nH]c4ccccc34)n2-c2ccccc2)c(C)c1,9.3*,0.6,19.1,2.5,1.0,-17.6,4.2,10.3*
CCCCNC(=S)NNC(=O)c1c(Cl)c(C)nn1C,0.4,3.1,4.0,-1.5,0.3,5.1,·,·
COC(=O)C1CN(Cc2ccc(F)cc2)CCS(=O)(=O)N1Cc1cn(CCOC(C)=O)nn1 (configuration not stated),1.3,3.6,2.2,0.2,0.4,7.1,·,·
O=S(=O)(c1ccc2nc(Cc3ccccc3)[nH]c2c1)N1CCOCC1,8.8*,9.3,17.5,3.9,0.3,-4.7,12.9,6.3

# From PubChem
